Laboratory results: paper PMC4336329 (PLoS ONE, 2015)
About 14,000 (4.5%) of roughly 310,000 compounds showed an effect of 50% or more. The effect is printed as a negative number. What follows is part of a selection rich in strong results, with near analogues and random picks from the rest.

biological target: human ether-à-go-go-related gene (hERG) potassium channel (human, UniProt Q12809); test: primary screen, population patch clamp on CHO cells stably expressing hERG; higher = less effect of the substance
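Further: peak tail current of the secondary pulse compared with the same well before compound.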

human ether-à-go-go-related gene (hERG) potassium channel, sequence (Q12809 whole entry, looked up): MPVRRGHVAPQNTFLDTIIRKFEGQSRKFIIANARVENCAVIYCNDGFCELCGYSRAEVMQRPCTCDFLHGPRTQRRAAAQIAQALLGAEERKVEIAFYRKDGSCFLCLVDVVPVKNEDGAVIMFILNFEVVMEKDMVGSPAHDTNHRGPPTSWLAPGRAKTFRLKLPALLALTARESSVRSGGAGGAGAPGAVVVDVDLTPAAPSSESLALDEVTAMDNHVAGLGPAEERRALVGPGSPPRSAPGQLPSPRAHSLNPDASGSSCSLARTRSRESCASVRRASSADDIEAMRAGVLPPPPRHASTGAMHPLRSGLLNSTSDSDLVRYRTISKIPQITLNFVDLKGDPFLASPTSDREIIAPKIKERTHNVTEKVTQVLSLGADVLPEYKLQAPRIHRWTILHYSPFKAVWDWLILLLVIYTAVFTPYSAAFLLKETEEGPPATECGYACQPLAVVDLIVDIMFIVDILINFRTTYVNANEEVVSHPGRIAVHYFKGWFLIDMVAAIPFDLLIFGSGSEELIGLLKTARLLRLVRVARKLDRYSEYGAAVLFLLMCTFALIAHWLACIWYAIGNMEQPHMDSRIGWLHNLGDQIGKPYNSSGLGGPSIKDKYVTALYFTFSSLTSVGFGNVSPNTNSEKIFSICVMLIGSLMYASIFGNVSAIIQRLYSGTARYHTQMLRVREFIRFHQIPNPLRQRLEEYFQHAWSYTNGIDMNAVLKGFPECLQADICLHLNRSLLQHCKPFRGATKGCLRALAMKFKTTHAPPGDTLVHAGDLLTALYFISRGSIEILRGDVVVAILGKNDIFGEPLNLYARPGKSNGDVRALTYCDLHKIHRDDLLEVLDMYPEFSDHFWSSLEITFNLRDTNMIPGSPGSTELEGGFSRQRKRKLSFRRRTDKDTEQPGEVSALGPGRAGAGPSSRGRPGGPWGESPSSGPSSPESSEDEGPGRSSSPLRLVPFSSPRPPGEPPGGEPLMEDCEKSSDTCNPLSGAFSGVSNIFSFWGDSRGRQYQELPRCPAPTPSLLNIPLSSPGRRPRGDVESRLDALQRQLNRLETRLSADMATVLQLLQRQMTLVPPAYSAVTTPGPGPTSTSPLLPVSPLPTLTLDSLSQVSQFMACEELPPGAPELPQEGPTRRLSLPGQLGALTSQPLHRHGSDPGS

| Structure (SMILES) | hERG current change (%, negative = inhibition) at 10uM [%] |
| --- | --- |
| COc1cc(C)ccc1OCCCCOc1ccccc1C(C)=O | 3.3 |
| CS(=O)(=O)Nc1ccc(C(=O)NCCSCc2c(F)cccc2Cl)cc1 | -57.7 |
| COc1ccc(-c2c[n+]3c(n2-c2ccccc2)SCC3)cc1OC.[Br-] | 4.92 |
| C=CCn1cccc(C(=O)Nc2ccc(F)cc2)c1=O | -24.8 |
| Clc1cccc(CNCCc2ccc3c(c2)OCO3)c1.O=C(O)C(=O)O | -24 |
| O=C(CCCCCn1c(=O)[nH]c2ccccc2c1=O)N1CCN(Cc2ccc3c(c2)OCO3)CC1 | -71.7 |
| O=C(N/C(=C\c1ccccc1Cl)C(=O)N1CCOCC1)c1ccc([N+](=O)[O-])cc1 | -66 |
| CCN(CC)CCCNC(=O)c1c(O)c2ccccc2n(Cc2ccccc2)c1=O.Cl | -63.8 |
| CC(=O)c1ccc(NC(=O)c2cc(C)nc3ccccc23)cc1 | 16.5 |
| Cc1ccc(/C(O)=C2/C(=O)C(=O)N(Cc3ccco3)C2c2cccs2)cc1 (stereo not drawn) | -8.53 |
| CC(C)c1ccc(/C=C/C(=O)NCCCN2CCOCC2)cc1 | -39 |
| CC(C)Cn1c(=O)c2c(nc3n2CCCN3CCc2ccccc2)n(C)c1=O | -76 |
| O=C1S/C(=C\c2ccccn2)C(=O)N1Cc1ccccc1F | 9.45 |
| Nc1c(C(=O)NCCN2CCOCC2)c2nc3ccccc3nc2n1-c1ccc2c(c1)OCO2 | -33.5 |
| CCCc1ccc(OCC(O)CN2CCN(CCO)CC2)cc1.Cl (stereo not drawn) | -13.7 |
| COc1cccc(CNC(=O)CCC2CCCN(C(=O)c3ccc(F)c(Cl)c3)C2)c1 (stereo not drawn) | -16.6 |
| CCC1Oc2ccccc2N(CC(=O)NCCCN2CCN(Cc3ccccc3)CC2)C1=O (stereo not drawn) | -42 |
| CC(O)CNc1nc2ccccc2n1-c1ncnc2sc3c(c12)CCC3 (stereo not drawn) | -55.5 |
| COC(=O)c1ccccc1S(=O)(=O)N1CCC(C(=O)OCc2ccc([N+](=O)[O-])cc2)CC1 | -57.1 |
| CC(C)C12CCC(C(=O)O)C(C1)C(=O)O2 (stereo not drawn) | 13.9 |
| Cc1cccc2c(C(=O)O)c3cccc(C)c3nc12 | 1.39 |
| O=C(Nc1cccc(-c2nc3ncccc3o2)c1)c1ccccc1 | -9.36 |
| C/C(=C\c1ccc(Cl)cc1)C(=O)c1c(C)cc(C)[nH]c1=O | 9.59 |
| CNCC(O)C(O)C(O)C(O)CO (stereo not drawn) | -0.427 |

| Structure (SMILES) | hERG current change (%, negative = inhibition) at 10uM [%] |
| --- | --- |
| CCOc1ccc(CCNC(=O)C2CCN(S(=O)(=O)N3CC(C)CC(C)C3)CC2)cc1OCC (stereo not drawn) | 20.7 |
| OCC1(CCOc2ccccc2)CCN(CCCn2cccn2)CC1 | -73.1 |
| O=C(NCC1CC1)c1onc(CSc2ccncc2)c1C(=O)NCC1CC1 | -11.9 |
| COc1ccc([N+](=O)[O-])cc1N(CC(O)CN1CCCCC1)S(=O)(=O)c1ccccc1 (stereo not drawn) | -11.2 |
| C=CCNC(=S)Nc1ccc(OC)c(S(=O)(=O)N2CCOCC2)c1 | -10.3 |
| CCOC(=O)N1CCN(C(=O)/C(=C/c2cccc3ccccc23)NC(=O)c2ccc(OC)cc2)CC1 | -50.9 |
| O=c1c2ccccc2nc(/C=C/c2ccc([N+](=O)[O-])cc2)n1CCCO | -57.4 |
| O=C(NCCS(=O)(=O)c1ccc(Br)cc1)c1ccc(Cl)cc1 | -2.62 |
| O=C(Nc1ccnn1C1CCN(Cc2ccccc2)CC1)C1CCOC1 (stereo not drawn) | 18.8 |
| COc1ccc2nc(C)c3c(c2c1)OC(C(C)(Cl)Br)C3 (stereo not drawn) | -34 |
| Cc1cccc(NC(=O)c2ccc(NCC3CCCO3)c([N+](=O)[O-])c2)n1 (stereo not drawn) | 14.2 |
| Cc1ccccc1-c1nc(P(=O)(c2ccccc2)c2ccccc2)c(N2CCOCC2)o1 | -19.5 |
| COCCN1C(=O)N(c2ccccc2)C(=O)C1CC(=O)Nc1cc(OC)cc(OC)c1 (stereo not drawn) | 14 |
| Fc1ccccc1CSc1nnc(-c2cnccn2)n1Cc1ccco1 | -11.2 |
| CCc1ccc(NC(=O)C(=O)NCC(O)c2ccccc2)cc1 (stereo not drawn) | 8.25 |
| CCOC(=O)c1ccccc1NC(=O)COC(=O)CN1C(=O)C2CC=CCC2C1=O (stereo not drawn) | -2.8 |
| S=c1[nH]nc(-c2ccco2)n1/N=C/C=C/c1ccco1 | 13.7 |
| COc1cccc2cc(C(C)N(CCCN3CCOCC3)C(=O)Nc3ccccc3)oc12 (stereo not drawn) | -16.9 |
| COC(=O)C1=C(C(=O)OC)N2C=CC=CC2(C)C(C(=O)OC)=C1C(=O)OC (stereo not drawn) | -5.49 |
| O=C(Cn1nc(-c2ccccc2)nc1-c1ccccc1)OC1CCCCC1 | 7.88 |
| O=C1CC(c2ccc(F)cc2)CC2=C1C(c1ccc([N+](=O)[O-])o1)Nc1ccccc1N2 (stereo not drawn) | -47.3 |
| O=C(Cc1cccs1)Nc1cccc(C(=O)Nc2ccco2)c1 | -37.9 |
| Cc1nc2ncccn2c1-c1csc(Nc2cccc(C(=O)O)c2)n1 | 5.55 |
| CCCN1C2CCCC1CC(NC(=O)c1cccc(Cl)c1)C2 (stereo not drawn) | -38.9 |
